The record followed here is PubChem BioAssay (NCI).

This is part of a sample that, as a whole, favours compounds with a hit. Of some 79,000 tested, about 15% had one in any assay. Values without a mark were called inactive. The source made the active and inactive calls. No stated cut-off is given here; in the data, active means growth inhibition above about 70%; inactive means the rest.

Experiment [1] can be described thus: NCI Yeast Anticancer Drug Screen. Data for the rad50 strain (AID 155).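 Further: 0% = growth of vehicle-only cultures of the same strain.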 Particulars: S. cerevisiae rad50 strain growth inhibition, hits give high values. The essentials:
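Relative growth inhibition (compound vs vehicle) was measured in yeast with a defined repair-gene alteration.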

Experiment [2] is described as follows: NCI Yeast Anticancer Drug Screen. Data for the mec2-1 strain (AID 157). Particulars: S. cerevisiae mec2-1 strain, hits give high values. The essentials:
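Strain: mec2-1 (DNA repair/cell cycle alteration). Compound exposure, then growth measured; inhibition expressed relative to vehicle.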

The nature of experiment [3]: NCI Yeast Anticancer Drug Screen. Data for the sgs1 mgt1 strain (AID 161).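 Further: 0% = growth of cultures given vehicle only.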 The following applies: S. cerevisiae sgs1 mgt1 strain, hits give high values. The essentials:
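Read-out: growth inhibition vs vehicle controls. Cells: mutant yeast strain deficient in DNA damage repair.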

Experiment [4] can be described thus: NCI Yeast Anticancer Drug Screen. Data for the cln2 rad14 strain (AID 165).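 Further: 0% = growth equal to vehicle treated cultures.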 Particulars: S. cerevisiae cln2 rad14 strain, hits give high values. In a few lines: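 Compounds are applied to the cln2 rad14 yeast strain, and growth is then compared with that of vehicle-treated cultures to give inhibition.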
The nature of experiment [5]: NCI Yeast Anticancer Drug Screen. Data for the bub3 strain (AID 167). The following applies: S. cerevisiae bub3 mutant strain, hits give high values. In a few lines: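 Screening used yeast with an engineered genetic alteration affecting cell cycle control. Compound-exposed cultures were compared with vehicle cultures, and reduced growth was taken as inhibition.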
Experiment [6] in a line: NCI Yeast Anticancer Drug Screen. Data for the mlh1 rad18 strain (AID 175). Particulars: S. cerevisiae mlh1 rad18 strain growth inhibition, hits give high values. In a few lines:
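Read-out is yeast growth inhibition, calculated against vehicle-only controls. The compound was applied to a strain engineered with DNA damage repair alterations.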

[7] abbreviates: at 5.0 µM (retest, dose inferred, filed as 0.5).
Where [8] appears, read: at 50.0 µM (retest, dose inferred, filed as 5.0).

Regarding `O=C(O)CCCNc1ncc2c(n1)-c1ccccc1OC2`, the growth inhibition in experiment [1] (setting [7]) was 19%; in experiment [1] (setting [8]), 7%; in experiment [1] (at 50.0 µM), 65.5%; in experiment [2] (setting [7]), 11%; in experiment [2] (setting [8]), 9%; in experiment [2] (at 50.0 µM), 51%. Further, the growth inhibition is 8% in experiment [3] (setting [7]); 12% in experiment [3] (setting [8]); -3.35% in experiment [3] (at 50.0 µM); 20% in experiment [4] (setting [7]); 15% in experiment [4] (setting [8]); -26% in experiment [4] (at 50.0 µM). The growth inhibition is 14% in experiment [5] (setting [7]); 8% in experiment [5] (setting [8]); -22.9% in experiment [5] (at 50.0 µM); 12% in experiment [6] (setting [7]); 9% in experiment [6] (setting [8]); -9.3% in experiment [6] (at 50.0 µM).
Take `CC(C)(C)C1=CC(N2CCCCC2)(C(C)(C)C)C=C(C(C)(C)C)C1=O`: the growth inhibition in experiment [1] (setting [7]) is 0%; in experiment [1] (setting [8]) it was 55%; in experiment [1] (at 50.0 µM) it was 93.8% (active); in experiment [2] (setting [7]), -2%; in experiment [2] (setting [8]), 64%; in experiment [2] (at 50.0 µM), 91.8% (active). Further, the growth inhibition in experiment [3] (setting [7]) is 3%; in experiment [3] (setting [8]) it was 77% (active); in experiment [3] (at 50.0 µM), 95.3% (active); in experiment [4] (setting [7]) it was -3%; in experiment [4] (setting [8]) it was 30%; in experiment [4] (at 50.0 µM) it was 65.3%. Moreover, the growth inhibition in experiment [5] (setting [7]) is -6%; in experiment [5] (setting [8]), 35%; in experiment [5] (at 50.0 µM), 81.2% (active); in experiment [6] (setting [7]) it was 0%; in experiment [6] (setting [8]), 73% (active); in experiment [6] (at 50.0 µM), 94.8% (active).
On to `S=C1C(=Nc2ccccc2)N(c2ccccc2)/C(=N\c2cccc[n+]2Cc2ccccc2)N1c1ccccc1`, for which the growth inhibition in experiment [1] (setting [7]) is -17%; in experiment [1] (setting [8]) it was 89% (active); in experiment [1] (at 50.0 µM), 96.6% (active); in experiment [2] (setting [7]), -10%; in experiment [2] (setting [8]) it was 99% (active); in experiment [2] (at 50.0 µM), 97.9% (active). For the same molecule, the growth inhibition was -1% in experiment [3] (setting [7]); 72% (active) in experiment [3] (setting [8]); 98.7% (active) in experiment [3] (at 50.0 µM); -17% in experiment [4] (setting [7]); 48% in experiment [4] (setting [8]); 94.5% (active) in experiment [4] (at 50.0 µM). Moreover, the growth inhibition in experiment [5] (setting [7]) was -20%; in experiment [5] (setting [8]) it was 85% (active); in experiment [5] (at 50.0 µM), 98% (active); in experiment [6] (setting [7]) it was -23%; in experiment [6] (setting [8]) it was 96% (active); in experiment [6] (at 50.0 µM), 98.2% (active).
Take `COC(=O)c1nc(=S)[nH]c(C(=O)OC)c1C(=O)C(C)(C)C`: the growth inhibition in experiment [1] (setting [7]) is 6%; in experiment [1] (setting [8]), 24%; in experiment [1] (at 50.0 µM) it was -6.8%; in experiment [2] (setting [7]) it was 4%; in experiment [2] (setting [8]), 18%; in experiment [2] (at 50.0 µM) it was -10.4%. Also, the growth inhibition in experiment [3] (setting [7]) was 11%; in experiment [3] (setting [8]), 22%; in experiment [3] (at 50.0 µM), -21.9%; in experiment [4] (setting [7]), 5%; in experiment [4] (setting [8]), 22%; in experiment [4] (at 50.0 µM) it was 45.6%. The growth inhibition in experiment [5] (setting [7]) is 5%; in experiment [5] (setting [8]), 26%; in experiment [5] (at 50.0 µM), -25.2%; in experiment [6] (setting [7]), 9%; in experiment [6] (setting [8]) it was 20%; in experiment [6] (at 50.0 µM), 4.75%.
With `O=[N+]([O-])c1ccc(CN2CCN(c3nccs3)CC2)cc1`, the growth inhibition in experiment [1] (setting [7]) is 5%; in experiment [1] (setting [8]) it was 22%; in experiment [1] (at 50.0 µM) it was 76.8% (active); in experiment [2] (setting [7]), -3%; in experiment [2] (setting [8]), 11%; in experiment [2] (at 50.0 µM) it was 51%. In addition, the growth inhibition in experiment [3] (setting [7]) is 1%; in experiment [3] (setting [8]) it was 61%; in experiment [3] (at 50.0 µM), 77.8% (active); in experiment [4] (setting [7]), -1%; in experiment [4] (setting [8]), 29%; in experiment [4] (at 50.0 µM) it was 34.5%. Besides, the growth inhibition in experiment [5] (setting [7]) is -1%; in experiment [5] (setting [8]), 38%; in experiment [5] (at 50.0 µM), 66.6%; in experiment [6] (setting [7]) it was 3%; in experiment [6] (setting [8]), 46%; in experiment [6] (at 50.0 µM) it was 66.2%.
In the case of `CCc1cc(/C=C\c2ccnc3ccccc23)ccc1N(C)C`, the growth inhibition is -1% in experiment [1] (setting [7]); 99% (active) in experiment [1] (setting [8]); 98.2% (active) in experiment [1] (at 50.0 µM); -17% in experiment [2] (setting [7]); 91% (active) in experiment [2] (setting [8]); 98.4% (active) in experiment [2] (at 50.0 µM). Also, the growth inhibition in experiment [3] (setting [7]) is -1%; in experiment [3] (setting [8]), 95% (active); in experiment [3] (at 50.0 µM), 98.3% (active); in experiment [4] (setting [7]) it was -12%; in experiment [4] (setting [8]), 81% (active); in experiment [4] (at 50.0 µM), 93.5% (active). The growth inhibition in experiment [5] (setting [7]) is -6%; in experiment [5] (setting [8]), 93% (active); in experiment [5] (at 50.0 µM), 98.1% (active); in experiment [6] (setting [7]), -8%; in experiment [6] (setting [8]), 97% (active); in experiment [6] (at 50.0 µM), 98% (active).
As for `CN(C)C(=S)N/N=C/c1ccccn1`, the growth inhibition was 94% (active) in experiment [1] (setting [7]); 98% (active) in experiment [1] (setting [8]); 98.7% (active) in experiment [1] (at 50.0 µM); 95% (active) in experiment [2] (setting [7]); 98% (active) in experiment [2] (setting [8]); 98.9% (active) in experiment [2] (at 50.0 µM). Also, the growth inhibition is 95% (active) in experiment [3] (setting [7]); 99% (active) in experiment [3] (setting [8]); 98.4% (active) in experiment [3] (at 50.0 µM); 95% (active) in experiment [4] (setting [7]); 99% (active) in experiment [4] (setting [8]); 98.3% (active) in experiment [4] (at 50.0 µM). The growth inhibition in experiment [5] (setting [7]) is 95% (active); in experiment [5] (setting [8]) it was 97% (active); in experiment [5] (at 50.0 µM) it was 99% (active); in experiment [6] (setting [7]), 95% (active); in experiment [6] (setting [8]), 98% (active); in experiment [6] (at 50.0 µM) it was 98.8% (active).
Take `CCN(CC)CCNc1ccc(C)c2sc3cccc(O)c3c(=O)c12`: the growth inhibition was 86% (active) in experiment [1] (setting [7]); 99% (active) in experiment [1] (setting [8]); 99.2% (active) in experiment [1] (at 50.0 µM); 3% in experiment [2] (setting [7]); 72% (active) in experiment [2] (setting [8]); 99.7% (active) in experiment [2] (at 50.0 µM). Further, the growth inhibition in experiment [3] (setting [7]) is 15%; in experiment [3] (setting [8]), 96% (active); in experiment [3] (at 50.0 µM), 99.5% (active); in experiment [4] (setting [7]) it was 2%; in experiment [4] (setting [8]), 85% (active); in experiment [4] (at 50.0 µM), 55.5%. The growth inhibition in experiment [5] (setting [7]) is 10%; in experiment [5] (setting [8]), 96% (active); in experiment [5] (at 50.0 µM), 99.5% (active); in experiment [6] (setting [7]), 12%; in experiment [6] (setting [8]), 99% (active); in experiment [6] (at 50.0 µM) it was 99.3% (active).
For `NC(=O)NOC(=O)c1ccccc1`, the growth inhibition is 42% in experiment [1] (setting [7]); 97% (active) in experiment [1] (setting [8]); 85.3% (active) in experiment [1] (at 50.0 µM); 6% in experiment [2] (setting [7]); 97% (active) in experiment [2] (setting [8]); 87.5% (active) in experiment [2] (at 50.0 µM). Further, the growth inhibition is 18% in experiment [3] (setting [7]); 95% (active) in experiment [3] (setting [8]); 87.4% (active) in experiment [3] (at 50.0 µM); -7% in experiment [4] (setting [7]); 96% (active) in experiment [4] (setting [8]); 86.8% (active) in experiment [4] (at 50.0 µM). In addition, the growth inhibition was -4% in experiment [5] (setting [7]); 95% (active) in experiment [5] (setting [8]); 79.2% (active) in experiment [5] (at 50.0 µM); 21% in experiment [6] (setting [7]); 97% (active) in experiment [6] (setting [8]); 96.8% (active) in experiment [6] (at 50.0 µM).
